# Reference: PMC11062922 (Nature Chemical Biology, 2023)
# Read-outs that look alike come from different tables or passages of the source.
# Experiments:
# Set-up in all cases: species or system human, MV4-11 + K-562 + COLO205 + SK-N-BE2 + OVCAR-8
# ACVR1B = conditions: read-out: apparent Kd, n = 1
# ACVR1 = conditions: read-out: apparent Kd; compound concentrations: 100 nM and 1000 nM (sheet 'Samples'), CATDS: 1.9559764953072701E-2; n = 1
# ACVR2B = conditions: read-out: apparent Kd; compound concentrations: 100 nM and 1000 nM (sheet 'Samples'), CATDS: 2.6273503134627601E-2; n = 1
# BCR = conditions: read-out: apparent Kd; compound concentrations: 100 nM and 1000 nM (sheet 'Samples'), CATDS: 2.1537689296735201E-2; n = 1
# BMPR1B = conditions: read-out: apparent Kd; compound concentrations: 100 nM and 1000 nM (sheet 'Samples'), CATDS: 2.4616373356857599E-2; n = 1
# BRAF = conditions: read-out: apparent Kd; compound concentrations: 100 nM and 1000 nM (sheet 'Samples'), CATDS: 1.9586867815954801E-2; n = 1
# BUB1 = conditions: read-out: apparent Kd; compound concentrations: 100 nM and 1000 nM (sheet 'Samples'), CATDS: 2.2537896529622702E-2; n = 1
# CIT = conditions: read-out: apparent Kd, compound concentrations: 100 nM and 1000 nM (sheet 'Samples'), n = 1
# CSNK1A1 = conditions: read-out: apparent Kd, compound concentrations: 100 nM and 1000 nM (sheet 'Samples'), n = 1
# CSNK1D = conditions: read-out: apparent Kd, n = 1
# CSNK1E = conditions: read-out: apparent Kd, compound concentrations: 100 nM and 1000 nM (sheet 'Samples'), n = 1
# EPHA1 = conditions: read-out: apparent Kd; compound concentrations: 100 nM and 1000 nM (sheet 'Samples'), CATDS: 3.1864310867846697E-2; n = 1
# FRK = conditions: read-out: apparent Kd; compound concentrations: 100 nM and 1000 nM (sheet 'Samples'), CATDS: 4.4669706945154999E-2; n = 1
# FYN = conditions: read-out: apparent Kd; compound concentrations: 100 nM and 1000 nM (sheet 'Samples'), CATDS: 2.2205933689287499E-2; n = 1
# MAPK14 = conditions: read-out: apparent Kd, compound concentrations: 100 nM and 1000 nM (sheet 'Samples'), n = 1
# MAPK9 = conditions: read-out: apparent Kd, compound concentrations: 100 nM and 1000 nM (sheet 'Samples'), n = 1
# MAPKAPK2 = conditions: read-out: apparent Kd, compound concentrations: 100 nM and 1000 nM (sheet 'Samples'), n = 1
# PKN3 = conditions: read-out: apparent Kd; compound concentrations: 100 nM and 1000 nM (sheet 'Samples'), CATDS: 0.20654584562915099; n = 1
# PRKCI = conditions: read-out: apparent Kd; compound concentrations: 100 nM and 1000 nM (sheet 'Samples'), CATDS: 3.04574994167322E-2; n = 1
# PRKD2 = conditions: read-out: apparent Kd, n = 1
# PTK6 = conditions: read-out: apparent Kd; compound concentrations: 100 nM and 1000 nM (sheet 'Samples'), CATDS: 3.9660106147075401E-2; n = 1
# RET = conditions: read-out: apparent Kd; compound concentrations: 100 nM and 1000 nM (sheet 'Samples'), CATDS: 0.10726511440353401; n = 1
# RIPK2 = conditions: read-out: apparent Kd, compound concentrations: 100 nM and 1000 nM (sheet 'Samples'), n = 1
# RIPK3 = conditions: read-out: apparent Kd; compound concentrations: 100 nM and 1000 nM (sheet 'Samples'), CATDS: 5.5820006344930999E-2; n = 1
# RPS6KB1 = conditions: read-out: apparent Kd; compound concentrations: 100 nM and 1000 nM (sheet 'Samples'), CATDS: 1.9963914199749098E-2; n = 1
# SIK2 = conditions: read-out: apparent Kd; compound concentrations: 100 nM and 1000 nM (sheet 'Samples'), CATDS: 2.1322969574131299E-2; n = 1
# SIK3 = conditions: read-out: apparent Kd; compound concentrations: 100 nM and 1000 nM (sheet 'Samples'), CATDS: 2.2436255384138602E-2; n = 1
# SLK = conditions: read-out: apparent Kd; compound concentrations: 100 nM and 1000 nM (sheet 'Samples'), CATDS: 3.1142117408046201E-2; n = 1
# STK10 = conditions: read-out: apparent Kd; compound concentrations: 100 nM and 1000 nM (sheet 'Samples'), CATDS: 2.2718990110139101E-2; n = 1
# TGFBR1 = conditions: read-out: apparent Kd, n = 1
# TGFBR2 = conditions: read-out: apparent Kd, n = 1
# TNIK = conditions: read-out: apparent Kd, n = 1
# AKT3 = conditions: read-out: apparent Kd; compound concentrations: 100 nM and 1000 nM (sheet 'Samples'), CATDS: 5.7187277937225903E-2; n = 1
# MAPK10 = conditions: read-out: apparent Kd; compound concentrations: 100 nM and 1000 nM (sheet 'Samples'), CATDS: 8.4251059270540496E-2; n = 1
# MYLK3 = conditions: read-out: apparent Kd; compound concentrations: 100 nM and 1000 nM (sheet 'Samples'), CATDS: 7.2718608613227403E-2; n = 1
# CDK7 = conditions: read-out: apparent Kd; compound concentrations:100 nM and 1000 nM (sheet 'Samples'); n = 1
# GAK = conditions: read-out: apparent Kd; compound concentrations:100 nM and 1000 nM (sheet 'Samples'); n = 1
# NQO2 = conditions: read-out: apparent Kd; compound concentrations:100 nM and 1000 nM (sheet 'Samples'); n = 1
# PRKD3 = conditions: read-out: apparent Kd; compound concentrations:100 nM and 1000 nM (sheet 'Samples'); n = 1
# TNK1 = conditions: read-out: apparent Kd; compound concentrations:100 nM and 1000 nM (sheet 'Samples'); n = 1
# [1] = compound concentrations:100 nM and 1000 nM (sheet 'Samples')
smiles,measurement,setting,value
CC(C)(CN)c1nc(-c2ccc(Cl)c(O)c2)c(-c2ccncc2)[nH]1.O=C(O)C(F)(F)F [SB-477794-AAA],potency estimated from few doses,"ACVR1B; compound concentrations: 100 nM and 1000 nM (sheet 'Samples'), CATDS: 5.2307110654739801E-2",55.4 nM
same,potency estimated from few doses,ACVR1,1330 nM
same,potency estimated from few doses,ACVR2B,388 nM
same,potency estimated from few doses,BCR,833 nM
same,potency estimated from few doses,BMPR1B,488 nM
same,potency estimated from few doses,BRAF,1320 nM
same,potency estimated from few doses,BUB1,687 nM
same,potency estimated from few doses,CIT; CATDS: 2.75730146177765E-2,330 nM
same,potency estimated from few doses,CSNK1A1; CATDS: 2.3707563911338599E-2,562 nM
same,potency estimated from few doses,"CSNK1D; compound concentrations: 100 nM and 1000 nM (sheet 'Samples'), CATDS: 4.2810001426460499E-2",92.5 nM
same,potency estimated from few doses,CSNK1E; CATDS: 3.2440470018423401E-2,199 nM
same,potency estimated from few doses,EPHA1,210 nM
same,potency estimated from few doses,FRK,82.8 nM
same,potency estimated from few doses,FYN,730 nM
same,potency estimated from few doses,MAPK14; CATDS: 3.89835717032921E-2,119 nM
same,potency estimated from few doses,MAPK9; CATDS: 1.8300020860960699E-2,2000 nM
same,potency estimated from few doses,MAPKAPK2; CATDS: 2.4524702318677E-2,495 nM
same,potency estimated from few doses,PKN3,2.21 nM
same,potency estimated from few doses,PRKCI,241 nM
same,potency estimated from few doses,"PRKD2; compound concentrations: 100 nM and 1000 nM (sheet 'Samples'), CATDS: 2.0032181023514398E-2",1170 nM
same,potency estimated from few doses,PTK6,113 nM
same,potency estimated from few doses,RET,9.97 nM
same,potency estimated from few doses,RIPK2; CATDS: 0.143338451264474,5.13 nM
same,potency estimated from few doses,RIPK3,47.1 nM
same,potency estimated from few doses,RPS6KB1,1200 nM
same,potency estimated from few doses,SIK2,871 nM
same,potency estimated from few doses,SIK3,699 nM
same,potency estimated from few doses,SLK,225 nM
same,potency estimated from few doses,STK10,665 nM
same,potency estimated from few doses,"TGFBR1; compound concentrations: 100 nM and 1000 nM (sheet 'Samples'), CATDS: 5.82262421070339E-2",42.5 nM
same,potency estimated from few doses,"TGFBR2; compound concentrations: 100 nM and 1000 nM (sheet 'Samples'), CATDS: 8.8931452038097006E-2",15.4 nM
same,potency estimated from few doses,"TNIK; compound concentrations: 100 nM and 1000 nM (sheet 'Samples'), CATDS: 1.9385936597074001E-2",1400 nM
Nc1nccc(-c2c(-c3ccc(F)cc3)ncn2CCCN2CCOCC2)n1 [SB-216385],potency estimated from few doses,"ACVR1B; compound concentrations: 100 nM and 1000 nM (sheet 'Samples'), CATDS: 6.1592389938983201E-2",1120 nM
same,potency estimated from few doses,AKT3,1440 nM
same,potency estimated from few doses,CIT; CATDS: 5.03714140810754E-2,2400 nM
same,potency estimated from few doses,CSNK1A1; CATDS: 7.2342208976373404E-2,712 nM
same,potency estimated from few doses,"CSNK1D; compound concentrations: 100 nM and 1000 nM (sheet 'Samples'), CATDS: 0.22591064083460399",86.6 nM
same,potency estimated from few doses,CSNK1E; CATDS: 0.181188642263544,120 nM
same,potency estimated from few doses,MAPK10,493 nM
same,potency estimated from few doses,MAPK14; CATDS: 0.16940162518750301,134 nM
same,potency estimated from few doses,MAPK9; CATDS: 7.1166451805227196E-2,743 nM
same,potency estimated from few doses,MAPKAPK2; CATDS: 7.7439810634818695E-2,601 nM
same,potency estimated from few doses,MYLK3,703 nM
same,potency estimated from few doses,RIPK2; CATDS: 6.8187313119451795E-2,834 nM
same,potency estimated from few doses,"TGFBR1; compound concentrations: 100 nM and 1000 nM (sheet 'Samples'), CATDS: 5.4047908089072998E-2",1770 nM
c1ccc(-c2n[nH]cc2-c2ccnc(-c3ccc(CNC4CCOCC4)cc3)c2)nc1 [GW709213X],potency estimated from few doses,ACVR1B; [1],39.1 nM
same,potency estimated from few doses,CDK7,1090 nM
same,potency estimated from few doses,CSNK1D; [1],1500 nM
same,potency estimated from few doses,GAK,1150 nM
same,potency estimated from few doses,NQO2,925 nM
same,potency estimated from few doses,PRKD2; [1],195 nM
same,potency estimated from few doses,PRKD3,193 nM
same,potency estimated from few doses,TGFBR1; [1],12.6 nM
same,potency estimated from few doses,TGFBR2; [1],1330 nM
same,potency estimated from few doses,TNIK; [1],2410 nM
same,potency estimated from few doses,TNK1,445 nM
